# This excerpt belongs to a sample that is enriched for hits.
# MARV entry inh: blocks Marburg virus binding to or entry into cells | Marburg virus pseudotyped entry inhibition, cell reporter | Potency, µM (highest dose often 37.8 µM), actives largely listed as inhibitors | 300,000 compounds, 1.8% hits; calls by dose curve; tested in HEK293 cells
# LASV entry inh: inhibitors of Lassa virus binding or cell entry; 300,000 compounds, 1.2% hits; Potency, µM (series often up to 37.9 µM), most hits filed as inhibitors; Lassa virus pseudotype entry inhibition, cell reporter; calls by dose curve; tested in HEK293 cells; note: nearly all actives have a fitted effect of over 50% in size
# Cycloheximide cs: affects cycloheximide protein synthesis inhibition readout, counter-screen; cell reporter, cycloheximide protein synthesis inhibition counterscreen; max response, %; 300,000 compounds, 12% hits; in the data active = max response mostly above about 13%, no sharp cut-off; inactive = mostly below about 14%; note: read at 38.3 µM for the half of the compounds with a filed dose
# VACV Venus inh: vaccinia inhibition (Venus reporter); Potency, µM (highest dose often 36.5 µM), hits mostly inhibitors; Vaccinia virus Venus reporter expression, fluorescence; AID 720580; 330,000 compounds, 0.46% hits; calls by dose curve; tested in A549 cells; note: nearly all actives have a fitted effect of over 30% in size
# Vaccinia mCherry: vaccinia inhibition (mCherry reporter); Potency, µM (top dose mostly 36.5 µM), most hits filed as inhibitors; Vaccinia virus mCherry reporter infection, fluorescence; 310,000 compounds, 0.63% hits; calls by dose curve; tested in A549 cells; note: nearly all actives have a fitted effect of over 35% in size
# Shiga inhibitor: Shiga toxin inhibition. Vero cells, Shiga toxin protein synthesis inhibition reporter. inhibition, % at 38.7 µM. 290,000 compounds, 9.2% hits. AID 2315; in the data active = inhibition mostly above about 28%, no sharp cut-off; inactive = mostly below about 43%
# Numbers stand for hits; 0 = inactive; ? = inconclusive; - = not tested or not shown; + = active, no number; [ ] = dose if it differs, or a comment.
SMILES,MARV entry inh,LASV entry inh,Cycloheximide cs,VACV Venus inh,Vaccinia mCherry,Shiga inhibitor
COc1ccc(N2CC(NC(=O)/C=C\c3ccc(OC)c(OC)c3)CC2=O)cc1 (configuration not stated),-,0,-,0,0,-
Clc1ccc(NNc2ccnc3cc(Cl)ccc23)cc1,?,0,0,-,-,0
COc1cc(CNc2ncnc3c2ncn3[C@H]2CN(Cc3cc(OC)c(OC)c(OC)c3)C[C@@H](CO)O2)cc(OC)c1OC,-,-,-,0,0,-
Cc1ccc(NC(=O)NN2CCOCC2)cc1,-,-,16,-,-,0
CCc1cc(C(=O)NNC(=S)Nc2ccccc2C)cs1,?,?,38,-,-,96
Cc1cc(Cl)ccc1N=c1ssnc1Cl,0,0,0,?,0[1.46 µM],0
Cc1nnc(NC(=O)c2ccc3ccccc3n2)s1,-,-,37.9,-,-,110.2
COc1cc(C)nc(Oc2ccc(=O)[nH]n2)n1,?,0,22.4,0,-,0
O=C(CSc1cccs1)Nc1cccc2ccccc12,0,0,50,?,?,+
Cc1cccc(N2CCN(C3C(=O)Nc4ccccc4-n4nnnc43)CC2)c1C (configuration not stated),-,-,-,0,?,-
Cc1ccc(SCc2cc(=O)n(C)[nH]2)cc1,-,-,0,0,0,55
COc1ccccc1CNC(=O)C1(C)CCCCN1C (configuration not stated),-,-,-,0,0,-
Cc1sc(NCc2ccccc2)nc1-c1ccccc1,-,-,-,0,0,-
CCOc1ccc(NC(=O)c2ccccc2OC)cc1,0,0,40,0,0,0
CCOc1cccc(/C=N/N2C(C)CCCC2C)c1O (configuration not stated),-,-,30,-,-,0
Cn1cc(C(=O)N/N=C/c2c(O)ccc3ccccc23)ccc1=O,-,-,0,?,?,0
COC(=O)N/N=C(\CCC(=O)O)c1cccs1,0,0,15,0,0,0
COc1ccc(C2NC(C(=O)O)CS2)cc1COCC(F)(F)F (configuration not stated),0,0,0,-,-,0
COc1ccc(CCNC(=O)CCCn2c(SCC(N)=O)nc3cc4c(cc3c2=O)OCO4)cc1OC,-,0,0,0,0,0
CCN(CC)C(=O)[C@H]1CC(CC(=O)NC/C=C(\C)CCC=C(C)C)C(=O)N2CCc3c([nH]c4ccc(OC)cc34)[C@]12C (some centres not stated),0,-,-,?,13µM,-
Cc1ccc(OC(C)C(=O)Nc2ccc(C)c(S(=O)(=O)Nc3ccc(C)cc3C)c2)cc1 (configuration not stated),?,16µM,0,?,?,0
COc1ccccc1NS(=O)(=O)c1cc(C)ccc1C,10µM,0,0,0,0,0
O=C(CCN1C(=O)S/C(=C\c2cccs2)C1=O)NC1=NCCS1,0,0,17,0,0,0
CCc1ccc(/C=N/NC(=O)c2ccccn2)cc1,?,1.4µM,0,0,0,0
COc1cc(NC(=O)C2CCN(S(=O)(=O)c3ccc4c(c3)oc(=O)n4C)CC2)cc(OC)c1,0,0,-,0,0,-
SMILES,MARV entry inh,LASV entry inh,Cycloheximide cs,VACV Venus inh,Vaccinia mCherry,Shiga inhibitor
CCN1C(=O)N(C)C(c2ccccc2)C(C(C)=O)=C1C (configuration not stated),0,-,-,-,-,-
C/C=C/C(=O)OCC(=O)Nc1cc([N+](=O)[O-])ccc1Cl,0,0,0,?,11µM,0
COc1ccc(-c2cc(C3CCN(Cc4cccc(C(F)(F)F)c4)CC3)[nH]n2)cc1,10µM,?,0,?,0,0
Cc1ccc(C2NC(=O)c3ccccc3N2)s1 (configuration not stated),0,0,30,0,0,48
CCc1ccc(OCc2nc(-c3ccccn3)no2)c(Br)c1,?,?,29,0,0,0
CC(=O)Nc1ccc(C(=O)N2CCCC(n3cc(C(=O)NCC(C)C)nn3)C2)cc1 (configuration not stated),-,-,-,0,0,-
Cc1cc(C)cc(CO[C@H]2C=C[C@@H](c3ccccc3)O[C@H]2CO)c1,0,-,-,-,-,-
COc1cc(NC(=O)c2ccc([N+](=O)[O-])o2)ccc1NC(=O)c1ccco1,-,-,0,-,-,0
C=CCOC(=O)C(C(=O)CC)[C@@H](NC(=O)OC)c1ccc(F)cc1 (some centres not stated),0,-,-,-,-,-
CSc1nnc(CCNC(=O)OC(C)(C)C)o1,-,-,0,-,-,54
CCN(c1ccccc1)c1nnc(NC(=O)Nc2ccc(C)cc2)s1,0,?,-,0,?,-
COc1ccc(-c2ccc(=O)n(Cc3cccc([N+](=O)[O-])c3)n2)cc1,-,-,0,-,-,0
C/C(CC(=O)Nc1cc(C)ccn1)=N\NC(=O)c1ccccc1C,?,-,25.9,0,0,51.0
COc1cccc(NC(=O)/C=C/c2ccc([N+](=O)[O-])cc2)c1,?,0,39,0,?,47
CC1CCN(C(=S)NC(=O)c2ccc(F)cc2)CC1,0,0,-,0,0,-
CC(C)c1ccc(C2C3=C(CC(c4ccco4)CC3=O)Nc3nc(C(F)(F)F)nn32)cc1 (configuration not stated),-,-,0,-,-,0
Cn1c(SCCOc2ccccc2Cl)nnc1-c1cccs1,0,0,26,-,-,39
COC[C@H]1O[C@@H](c2c(OC)cc(OC)cc2OC)[C@H](OC)[C@@H](OC)[C@H]1OC,0,-,-,-,-,-
COc1ccc(-n2cc(CNC3CCC(O)CC3)c(-c3cccc(F)c3)n2)cc1 (configuration not stated),17.8µM,0,0,0,0,0
S=c1[nH]ncn1/N=C/c1ccc(Br)cc1,0,0,0,0,0[1.46 µM],0
C=CC[C@H]1C(C(=O)OCC)=CC[C@@H](c2ccccc2)N1S(=O)(=O)c1ccc(C)cc1,-,-,-,0,0,-
Cc1ccc(OCc2nc(-c3ccccn3)no2)c(Br)c1,?,?,0,-,-,0
COc1ccc(Br)cc1CNC(=O)c1cc(=O)[nH]c2ccc(S(=O)(=O)N3CCCCC3)cc12,-,0,-,0,0,-
CCOC(=O)C(C)Oc1cccc2c(=O)n(CC(=O)NCc3ccc4c(c3)OCO4)ccc12 (configuration not stated),-,-,0,?,100µM,0
Cc1ccccc1C(=O)N1CCc2ccccc2C1,0,0,18.7,0,0,0
SMILES,MARV entry inh,LASV entry inh,Cycloheximide cs,VACV Venus inh,Vaccinia mCherry,Shiga inhibitor
CCN(Cc1ccncc1)Cc1ccc2c(c1)CN(C(=O)c1cccc3c(C)c(C)[nH]c13)CCO2,-,-,-,0,0,-
C=CCn1nc([N+](=O)[O-])nc1Sc1cccc2cccnc12,?,?,0,8.9µM,7.9µM,0
CCNC(=S)N1CCc2ccccc2C1,0,0,0,0,0,0
N/C(=N/OC(=O)c1ccccc1F)c1nonc1N,-,-,35,0,0,64
C#CCOCCOCCOCCNc1nc(N2CCN(C(=O)CCCCCCCCCCNC(=O)[C@H](CCCCN)n3cc(C[C@@H](C)CC)nn3)CC2)nc(N2CCN(C(=O)CCCCCCCCCCNC(=O)[C@H](CCCN=C(N)N)n3cc(C[C@@H](C)CC)nn3)CC2)n1,-,-,-,8.9µM,?,-
COc1ccc(-c2nc3cc(F)ccc3cc2CN(C(=O)c2ccc3c(c2)OCO3)C2CC2)cc1,-,-,-,0,0,-
Cc1cc2oc(C(=O)Nc3nonc3C)c(C)c2cc1C,-,-,57,-,-,165
O=C(O)CCNc1ccc(NCCC(=O)O)c2c1C(=O)c1ccccc1C2=O,-,-,0,0,0,0
CCOc1ccc(-c2csc(-c3nc(-c4ccc(Br)s4)cs3)n2)cc1,0,0,-,0,0,-
CNC(=S)N/N=C(\C)c1ccc(N2CCOCC2)cc1,-,-,60.6,-,-,85.0
COc1ccc2cc3cc(C(=O)NCCN4CCN(c5ccccc5F)CC4)oc3nc2c1,13µM,?,0,0,0,0
COCCN1C(=NCC(C)C)NC(c2ccccc2)C(C(=O)OC)=C1C (configuration not stated),0,?,-,-,-,-
COc1ccc(-c2nc(CS(=O)CC(=O)N3CCN(C)CC3)c(C)o2)cc1 (configuration not stated),-,-,0,-,-,0
Cc1cc(NC(=O)c2cc(-c3ccc(OC(C)C)cc3)nc3ccccc23)no1,0,0,20,0,0,0
CCOC(=O)C1=C(C)C(c2ccc(OC)cc2)NC(=S)N1 (configuration not stated),0,0,0,-,-,0
C#CCOCCOCCOCCNc1nc(N2CCN(C(=O)CCCCCCCCCCNC(=O)[C@H](CCCCN)n3cc(CCO)nn3)CC2)nc(N2CCN(C(=O)CCCCCCCCCCNC(=O)[C@H](CCCCN)n3cc(C[C@@H](C)CC)nn3)CC2)n1,-,-,-,10µM,0,-
O=C(CSc1ccccc1C(=O)O)NC12CC3CC(CC(C3)C1)C2,-,-,0,-,-,0
